From ChEMBL document CHEMBL3988442, “University of Dundee, Small-Polar-MMV Screening Library” (2021) come the findings set out here.

What all share (set-up): scale not given: direction of the effect not stated beside the values
The target in test [1] is Protein translocase subunit SecA (Escherichia coli (strain K12)) (UniProt P10408). The test can be described thus: Assay to Identify E. coli SecA ATPase Inhibitors. Format: functional. As to conditions: 30 µM.
In test [2] the target is T1, Ubiquitin-activating enzyme e1, putative (Leishmania donovani (strain BPK282A1)) (UniProt E9BSI1).
T1 sequence (whole entry): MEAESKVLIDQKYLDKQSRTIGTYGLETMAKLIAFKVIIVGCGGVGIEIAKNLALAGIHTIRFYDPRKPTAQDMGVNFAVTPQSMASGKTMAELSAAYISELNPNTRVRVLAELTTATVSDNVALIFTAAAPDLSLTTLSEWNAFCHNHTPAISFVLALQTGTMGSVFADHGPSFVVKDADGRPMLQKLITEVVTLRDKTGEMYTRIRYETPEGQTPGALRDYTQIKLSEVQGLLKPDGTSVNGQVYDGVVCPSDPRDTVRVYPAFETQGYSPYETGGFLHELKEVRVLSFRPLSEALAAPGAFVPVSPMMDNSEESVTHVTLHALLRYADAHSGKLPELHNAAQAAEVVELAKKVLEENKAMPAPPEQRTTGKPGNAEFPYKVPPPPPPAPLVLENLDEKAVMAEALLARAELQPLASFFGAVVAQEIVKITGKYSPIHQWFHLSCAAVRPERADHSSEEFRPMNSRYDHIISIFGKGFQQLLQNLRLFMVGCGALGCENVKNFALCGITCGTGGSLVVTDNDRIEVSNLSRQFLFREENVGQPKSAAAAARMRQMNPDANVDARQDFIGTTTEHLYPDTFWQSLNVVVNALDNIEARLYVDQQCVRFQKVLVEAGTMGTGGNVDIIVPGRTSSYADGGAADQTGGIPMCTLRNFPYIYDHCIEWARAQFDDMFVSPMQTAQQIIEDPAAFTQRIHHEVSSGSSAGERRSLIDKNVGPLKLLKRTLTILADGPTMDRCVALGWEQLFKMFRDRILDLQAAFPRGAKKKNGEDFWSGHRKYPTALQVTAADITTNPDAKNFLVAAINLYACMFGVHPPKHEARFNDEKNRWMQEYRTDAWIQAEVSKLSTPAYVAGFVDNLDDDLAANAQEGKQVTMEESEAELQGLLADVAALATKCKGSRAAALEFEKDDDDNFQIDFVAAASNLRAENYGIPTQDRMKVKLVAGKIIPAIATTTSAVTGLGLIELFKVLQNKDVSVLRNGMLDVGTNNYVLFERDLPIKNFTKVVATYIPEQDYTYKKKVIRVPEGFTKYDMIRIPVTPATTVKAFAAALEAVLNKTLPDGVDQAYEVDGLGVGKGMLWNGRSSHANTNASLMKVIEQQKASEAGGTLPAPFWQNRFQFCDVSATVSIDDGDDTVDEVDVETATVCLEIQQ
The test can be described thus: Leishmania donovani Ubiquitin Activating Enzyme (LdE1). It counts as functional. As to conditions: 30 µM.

For test [3], the target named is T2, Aspartate--tRNA(Asp/Asn) ligase (Mycobacterium tuberculosis (strain ATCC 25618 / H37Rv)) (UniProt P9WFW3). Also: in the data most compounds retested in dose-response had high values.
T2 sequence (whole entry): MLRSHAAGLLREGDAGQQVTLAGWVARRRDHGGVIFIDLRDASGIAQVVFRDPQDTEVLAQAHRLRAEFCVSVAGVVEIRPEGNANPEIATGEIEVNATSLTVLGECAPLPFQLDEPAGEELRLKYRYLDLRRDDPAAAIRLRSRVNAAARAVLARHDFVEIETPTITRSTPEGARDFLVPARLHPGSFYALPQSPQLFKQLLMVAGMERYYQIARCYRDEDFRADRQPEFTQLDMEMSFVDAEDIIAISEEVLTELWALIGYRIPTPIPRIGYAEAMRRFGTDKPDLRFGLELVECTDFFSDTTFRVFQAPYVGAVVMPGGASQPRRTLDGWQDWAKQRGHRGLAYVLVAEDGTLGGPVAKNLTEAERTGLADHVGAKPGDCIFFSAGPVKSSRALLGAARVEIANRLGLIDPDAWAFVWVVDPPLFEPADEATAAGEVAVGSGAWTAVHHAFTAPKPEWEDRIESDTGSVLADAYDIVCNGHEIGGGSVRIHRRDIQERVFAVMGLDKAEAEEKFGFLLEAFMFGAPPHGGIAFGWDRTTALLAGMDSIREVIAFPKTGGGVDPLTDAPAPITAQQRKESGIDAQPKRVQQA
The test can be described thus: Assay for Asp RNA synthetase-1 from Mycobacterium tuberculosis. It counts as functional. As to conditions: 30 µM.

Test [4] has as its target AMP-activated protein kinase, AMPK (Homo sapiens) (UniProt P54646+O43741+P54619+Q9UGJ0+Q9Y478+Q13131+Q9UGI9). Kind of test: AMP-dependent Kinase enzyme assay. An in vitro enzyme assay that detects ADP turnover that is directly proportional to AMPK activity. This uses naive AMPK that is activated during the assay with MK-8722. Format: functional. The conditions noted are these: 30 µM.

Test [5] addresses Sialic acid-binding Ig-like lectin 9 (Homo sapiens) (UniProt Q9Y336). Kind of test: Hs-Siglec9 ALPHAscreen SOP 20170721. The conditions noted are these: 10 µM. On the technique in general: Bead proximity is the source of the signal in Alpha formats.
Another test deals with Trypanosoma cruzi. Kind of test: Trypanosoma cruzi phosphomannomutase and mannose-1-phosphate guanylyltransferase assay. It counts as functional. As to conditions: 10 µM.
Test [6] addresses T3, Arginase-2, mitochondrial (Homo sapiens) (UniProt P78540).
T3 sequence (whole entry): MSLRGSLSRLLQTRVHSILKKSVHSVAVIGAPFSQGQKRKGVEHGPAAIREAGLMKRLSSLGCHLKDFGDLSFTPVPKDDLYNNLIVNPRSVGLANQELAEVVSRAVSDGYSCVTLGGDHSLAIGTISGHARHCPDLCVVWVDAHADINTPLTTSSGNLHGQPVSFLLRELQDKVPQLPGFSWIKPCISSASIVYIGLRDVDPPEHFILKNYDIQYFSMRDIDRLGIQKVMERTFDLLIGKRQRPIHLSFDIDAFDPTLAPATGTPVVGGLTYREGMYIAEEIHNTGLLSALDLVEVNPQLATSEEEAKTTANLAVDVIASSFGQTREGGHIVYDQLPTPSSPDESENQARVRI
Kind of test: in vitro enzyme assay to detect the production of urea directly proportional to the activity of Arginase II. Also: in the data most compounds retested in dose-response had high values. It counts as functional. The conditions noted are these: 33.3 µM.

Test [7] addresses T4, Proteasome subunit beta (Trypanosoma cruzi) (UniProt O96673).
T4 sequence (whole entry): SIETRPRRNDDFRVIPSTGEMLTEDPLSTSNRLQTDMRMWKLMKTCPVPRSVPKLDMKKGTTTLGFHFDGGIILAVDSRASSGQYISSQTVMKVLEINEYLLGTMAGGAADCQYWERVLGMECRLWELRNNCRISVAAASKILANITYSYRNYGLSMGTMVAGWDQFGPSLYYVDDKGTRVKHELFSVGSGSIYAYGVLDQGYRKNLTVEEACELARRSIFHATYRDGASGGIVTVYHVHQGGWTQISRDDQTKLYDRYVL
Kind of test: Trypanosoma cruzi proteasome chymotrypsin-like activity (TcProtChymo) assay. Also: in the data most compounds retested in dose-response had high values. Format: functional. The conditions noted are these: 9.37 µM.

The species entered for the next test is Homo sapiens. Kind of test: To identify inhibition of the IFN signalling (Jak-Stat) pathway via expression of an eGFP reporter gene under the control of an IFN-stimulated response element (ISRE) containing MxA promoter. Format: functional. The conditions noted are these: 30 µM.
The target of test [8] is Shiga toxin 2 (Escherichia coli O157:H7) (UniProt P09385+P09386). Kind of test: E. coli 0.157:H7 Shiga Toxin SOP - stx2 screening assay. It counts as functional. As to conditions: 30 µM.
Test [9] concerns the target T5, Tyrosyl-tRNA synthetase, putative (Trypanosoma cruzi (strain CL Brener)) (UniProt Q4DSP6).
T5 sequence (whole entry): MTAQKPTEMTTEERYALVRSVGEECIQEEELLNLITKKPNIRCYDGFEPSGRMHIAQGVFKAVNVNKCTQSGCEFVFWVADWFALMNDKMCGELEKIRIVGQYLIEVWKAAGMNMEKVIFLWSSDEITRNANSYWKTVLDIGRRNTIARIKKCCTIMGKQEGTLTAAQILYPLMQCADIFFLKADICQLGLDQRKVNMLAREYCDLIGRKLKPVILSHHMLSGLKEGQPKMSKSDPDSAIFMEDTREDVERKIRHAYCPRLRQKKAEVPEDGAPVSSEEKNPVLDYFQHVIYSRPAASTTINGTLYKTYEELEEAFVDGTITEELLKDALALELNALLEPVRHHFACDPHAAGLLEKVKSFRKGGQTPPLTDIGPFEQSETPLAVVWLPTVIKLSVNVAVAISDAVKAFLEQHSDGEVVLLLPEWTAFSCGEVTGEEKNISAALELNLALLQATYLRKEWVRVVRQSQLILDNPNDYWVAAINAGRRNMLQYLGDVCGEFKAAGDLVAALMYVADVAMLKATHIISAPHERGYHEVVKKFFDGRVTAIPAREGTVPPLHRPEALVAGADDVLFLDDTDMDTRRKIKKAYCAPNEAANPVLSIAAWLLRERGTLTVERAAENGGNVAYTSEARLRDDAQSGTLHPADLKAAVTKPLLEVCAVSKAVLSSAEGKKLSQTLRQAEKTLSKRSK
The test can be described thus: Trypanosoma cruzi tyrosyl tRNA synthetase (TcYRS) _High Tyrosine SOP. Also: in the data most compounds retested in dose-response had high values. Format: functional. As to conditions: 30 µM.

The target of test [10] is T5, Tyrosyl-tRNA synthetase, putative (Trypanosoma cruzi (strain CL Brener)). The test can be described thus: Trypanosoma cruzi tyrosyl tRNA synthetase (TcYRS) SOP. Format: functional. As to conditions: 30 µM.
The target of test [11] is Chromo domain-containing protein 1 (Saccharomyces cerevisiae (strain ATCC 204508 / S288c) (Baker's yeast)) (UniProt P32657). The test can be described thus: ScCHD-1 Enzyme Inhibition Assay. Also: in the data most compounds retested in dose-response had high values. Format: functional. The conditions noted are these: 30 µM.

For some assays here: Potency and affinity values are given separately.

Protein translocase subunit SecA (Escherichia coli (strain K12)), sequence (P10408 whole entry): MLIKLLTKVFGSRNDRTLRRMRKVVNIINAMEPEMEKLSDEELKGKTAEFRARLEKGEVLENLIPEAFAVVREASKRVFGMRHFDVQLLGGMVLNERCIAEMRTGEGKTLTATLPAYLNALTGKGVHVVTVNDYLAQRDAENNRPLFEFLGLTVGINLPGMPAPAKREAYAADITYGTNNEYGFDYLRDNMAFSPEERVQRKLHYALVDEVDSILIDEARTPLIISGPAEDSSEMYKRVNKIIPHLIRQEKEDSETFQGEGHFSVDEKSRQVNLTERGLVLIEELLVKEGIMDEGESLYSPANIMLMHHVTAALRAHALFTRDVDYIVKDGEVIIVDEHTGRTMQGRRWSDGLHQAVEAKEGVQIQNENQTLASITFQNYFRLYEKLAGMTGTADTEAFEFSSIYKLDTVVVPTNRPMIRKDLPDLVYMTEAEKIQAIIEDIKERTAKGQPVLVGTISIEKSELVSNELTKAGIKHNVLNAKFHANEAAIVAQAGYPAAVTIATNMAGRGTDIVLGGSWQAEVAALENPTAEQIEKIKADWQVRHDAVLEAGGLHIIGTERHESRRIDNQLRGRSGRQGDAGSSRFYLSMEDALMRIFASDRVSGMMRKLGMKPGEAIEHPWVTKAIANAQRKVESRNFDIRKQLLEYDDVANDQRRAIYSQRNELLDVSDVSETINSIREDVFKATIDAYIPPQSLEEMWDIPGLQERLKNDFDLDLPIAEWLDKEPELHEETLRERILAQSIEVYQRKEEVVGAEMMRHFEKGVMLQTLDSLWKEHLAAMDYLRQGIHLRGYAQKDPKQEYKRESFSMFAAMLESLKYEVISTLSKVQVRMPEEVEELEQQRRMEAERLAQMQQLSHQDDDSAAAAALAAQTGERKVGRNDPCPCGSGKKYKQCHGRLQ
Sialic acid-binding Ig-like lectin 9 (Homo sapiens), sequence (Q9Y336 whole entry): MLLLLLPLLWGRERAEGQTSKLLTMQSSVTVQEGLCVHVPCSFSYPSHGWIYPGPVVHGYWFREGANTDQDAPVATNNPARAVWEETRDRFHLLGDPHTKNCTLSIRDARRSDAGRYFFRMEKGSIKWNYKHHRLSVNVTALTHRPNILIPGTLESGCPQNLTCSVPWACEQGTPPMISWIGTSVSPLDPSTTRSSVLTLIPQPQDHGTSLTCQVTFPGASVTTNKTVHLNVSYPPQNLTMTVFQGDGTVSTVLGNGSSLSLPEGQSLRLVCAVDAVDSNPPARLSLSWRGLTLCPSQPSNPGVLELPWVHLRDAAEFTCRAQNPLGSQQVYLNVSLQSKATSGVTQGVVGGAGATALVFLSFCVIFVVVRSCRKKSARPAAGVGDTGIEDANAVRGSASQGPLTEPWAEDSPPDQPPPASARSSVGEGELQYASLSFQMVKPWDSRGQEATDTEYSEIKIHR
Chromo domain-containing protein 1 (Saccharomyces cerevisiae (strain ATCC 204508 / S288c) (Baker's yeast)), sequence (P32657 whole entry, the tested form may be a part): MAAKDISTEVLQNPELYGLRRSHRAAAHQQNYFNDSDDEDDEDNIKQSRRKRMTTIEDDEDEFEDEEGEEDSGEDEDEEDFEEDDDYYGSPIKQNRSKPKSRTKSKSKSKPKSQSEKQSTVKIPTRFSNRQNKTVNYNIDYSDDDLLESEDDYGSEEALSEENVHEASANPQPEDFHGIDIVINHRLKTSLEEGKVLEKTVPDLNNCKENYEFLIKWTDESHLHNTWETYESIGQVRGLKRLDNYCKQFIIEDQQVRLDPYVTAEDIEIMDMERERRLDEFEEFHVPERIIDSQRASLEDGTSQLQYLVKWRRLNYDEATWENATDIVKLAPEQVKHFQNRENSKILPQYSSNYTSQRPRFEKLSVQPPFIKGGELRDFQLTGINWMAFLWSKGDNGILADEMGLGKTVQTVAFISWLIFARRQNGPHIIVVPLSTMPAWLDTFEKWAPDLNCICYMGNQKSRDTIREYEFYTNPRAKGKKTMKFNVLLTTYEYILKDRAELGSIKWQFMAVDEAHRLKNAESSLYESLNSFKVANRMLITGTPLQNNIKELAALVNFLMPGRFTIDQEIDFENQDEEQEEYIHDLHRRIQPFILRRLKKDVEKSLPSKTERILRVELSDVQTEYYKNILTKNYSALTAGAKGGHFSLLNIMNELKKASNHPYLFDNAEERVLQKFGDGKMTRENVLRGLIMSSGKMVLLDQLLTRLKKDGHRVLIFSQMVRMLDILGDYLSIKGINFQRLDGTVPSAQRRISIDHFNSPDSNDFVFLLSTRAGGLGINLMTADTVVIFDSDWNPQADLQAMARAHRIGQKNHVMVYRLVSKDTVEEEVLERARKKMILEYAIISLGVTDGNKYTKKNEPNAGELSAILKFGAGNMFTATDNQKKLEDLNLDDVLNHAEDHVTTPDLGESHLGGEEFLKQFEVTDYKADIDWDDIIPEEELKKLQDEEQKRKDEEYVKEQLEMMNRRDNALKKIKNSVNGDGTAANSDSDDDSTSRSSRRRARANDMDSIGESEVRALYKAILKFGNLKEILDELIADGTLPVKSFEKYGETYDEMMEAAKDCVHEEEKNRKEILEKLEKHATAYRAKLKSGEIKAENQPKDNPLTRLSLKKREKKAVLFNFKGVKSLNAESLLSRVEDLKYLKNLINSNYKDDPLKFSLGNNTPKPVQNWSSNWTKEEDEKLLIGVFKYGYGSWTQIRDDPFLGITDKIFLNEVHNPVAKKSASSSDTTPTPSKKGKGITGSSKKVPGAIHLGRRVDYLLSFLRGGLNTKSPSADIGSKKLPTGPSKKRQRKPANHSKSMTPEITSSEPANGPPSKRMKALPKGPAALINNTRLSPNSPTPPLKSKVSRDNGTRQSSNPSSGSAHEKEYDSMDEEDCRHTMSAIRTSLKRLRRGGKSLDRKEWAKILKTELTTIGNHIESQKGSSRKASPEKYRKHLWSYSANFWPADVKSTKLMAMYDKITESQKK

For the compound `CCS(=O)(=O)NC[C@]12COC[C@H]1CN(Cc1cc(C)on1)C2`, the Percent Effect in test [1] was -3.29%; in test [2] it was 0%; in [3], -3.83%; in test [4], 4.08%; in [5], 3.76%; with Trypanosoma cruzi, -0.684%. Also, the Percent Effect was 4.14% in [6]; 20.9% in test [7]; -25% in the test listed under Homo sapiens; 1.54% in [8]; 5.41% in test [9]; 12.8% in test [10]. The Percent Effect in [11] was -1.96%.

Regarding `CC(Cn1cccn1)NCc1nc(-c2cccs2)no1` (stereo not given), the Percent Effect in [1] was -4.32%; in test [2] it was 5.26%; in test [3] it was -3.4%; in [4] it was -6.35%; in test [5], 2.35%; in the test on Trypanosoma cruzi it was 3.08%. In addition, the Percent Effect was -2.88% in test [6]; 5.67% in test [7]; -9.95% in the test filed under Homo sapiens; 4.43% in [8]; 4.43% in test [9]; 16.1% in test [10]. In addition, the Percent Effect in test [11] was -2.61%.

Turning to `COc1ccc2c(ccn2CCN)c1`, the Percent Effect is -4.08% in test [1]; -49.3% in test [2]; -3.77% in test [3]; -2.79% in [4]; 5.94% in test [5]; -0.982% in the test on Trypanosoma cruzi. For the same compound, the Percent Effect was 0.176% in test [6]; 6.65% in [7]; 19% in the test filed under Homo sapiens; -17.9% in [8]; 7.41% in test [9]; 10.3% in test [10]. Further, the Percent Effect in [11] is -4.41%.

In the case of `CCOCC(O)CN1CCN(C(=O)Cc2ccccc2C)CC1` (stereo not given), the Percent Effect is 1.46% in [1]; 13.2% in test [2]; -3.28% in [3]; -1.09% in test [4]; 0.779% in test [5]; -8.65% in the test on Trypanosoma cruzi. For the same compound, the Percent Effect in test [6] was determined as 8.43%; in [7], 8.69%; in the test listed under Homo sapiens it was 20%; in test [8], 30.3%; in test [9], 0.49%; in test [10], 9.76%. In test [11], the Percent Effect is -8.57%.

Take `Cc1cc(CN2C[C@@H]3COC[C@]3(CNC(=O)c3ccno3)C2)no1`: the Percent Effect in test [1] is -5.72%; in test [2], 2.7%; in test [3] it was 6.65%; in test [4], 2.65%; in [5], 4.53%; in the test with Trypanosoma cruzi it was 0.293%. In addition, the Percent Effect in [6] is 8.6%; in test [7] it was 13.1%; in the test filed under Homo sapiens, -16.8%; in test [8], -2.33%; in test [9], 3.24%; in test [10], 5.13%. Moreover, in test [11], the Percent Effect is 1.22%.
